PubChem BioAssay (NCI)
The panel holds about 79,000 compounds, 15% with a hit somewhere; the sample as a whole holds those more often. A number with no mark means an inactive call. Active and inactive are the calls of the source. No stated cut-off is given here; in the data, active means growth inhibition above about 70%; inactive means the rest.

Experiment: NCI Yeast Anticancer Drug Screen. Data for the sgs1 mgt1 strain (AID 161);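 further: 0% = growth of cultures given vehicle only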
Details: S. cerevisiae sgs1 mgt1 strain, active compounds read high
Description: Growth inhibition of yeast strains with defined genetic alterations is measured as a screen for potential anti-cancer activity. Selected strains with alterations in DNA damage repair or cell cycle control were exposed to compounds and growth inhibition was measured relative to vehicle treated controls. The strain used in this assay is sgs1 mgt1

[1] = at 5.0 µM (retest, dose inferred, filed as 0.5)
[2] = at 50.0 µM (retest, dose inferred, filed as 5.0)

Compound	growth inhibition [1]	growth inhibition [2]	growth inhibition (at 50.0 µM)
N#CC(=S)Nc1cccc(Cl)c1	28%	68%	66.7%
CCCCC1=NNC(=O)C1	17%	-26%	90% (active)
CC(C)(C)[OH+][O-].[O-]c1ccc(Cl)cc1C=Nc1ccc(Cl)cc1[O-].[O]=[V]	20%	40%	91.5% (active)
CCCCCC(=O)c1ccc(O)cc1O	-5%	92% (active)	–
CCCCC(CC)C(=O)Oc1ccc(C(=O)c2ccccc2)c(O)c1 (stereo unspecified)	-32%	91% (active)	82% (active)
Cn1ncc2cc3c(Nc4ccc(Cl)cc4)cccc3nc21	-1%	-2%	-10.4%
O=C1C=CC(=O)N1c1ccc2c(c1)OCO2	8%	98% (active)	99.2% (active)
O=[N+]([O-])/C(C(Cl)=C(Cl)Cl)=C1/OCCS1	40%	100% (active)	90.6% (active)
CCN(CC)CCNC(=O)c1nn(-c2ccc(Cl)cc2)c2c1CCc1cc(OC)ccc1-2	15%	80% (active)	67.5%
Cc1cccc(/C=N\NC(=S)N2CCCCC2)n1	97% (active)	99% (active)	91.5% (active)
COc1ccc(N2C(=O)CC(Cl)C2=O)cc1 (stereo unspecified)	-56%	59%	95.5% (active)
CCCCCCCCCCCc1nc(N)n[nH]1	-66%	59%	80.6% (active)
CC(C)c1[nH]nc(C(N)=O)c1N=NN(C)C	-47%	24%	28.9%
Cc1ccc(Nc2c3c(c(C#N)c4nc5ccccc5n24)CCCC3)cc1	16%	30%	74.5% (active)
